Records with an inconclusive call do not appear. A call without a number means that no potency is given here. Some compounds were tested as several samples or in several runs, with calls that do not always agree. The source made the active and inactive calls. Unless noted, calls follow the shape of the dose curve; as a rule, active = well fitted curve in the direction sought with a large enough effect in the repeat runs; inconclusive = weak or mixed curves; inactive = no such curve, though single readings can be large; an effect the other way counts as inactive or inconclusive.
What was measured:
[1] = target: Peroxisome proliferator-activated receptor delta (Homo sapiens) (UniProt Q03181); test: qHTS assay to identify small molecule antagonists of the peroxisome proliferator-activated receptor delta (PPARd) signaling pathway (AID 743215; active = well fitted inhibition curve with a large enough effect in the signal ratio in the repeat runs, not every such curve was filed as active; the % refers to the signal ratio;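 also: cells stimulated with agonist L165041 at 300 nM final during compound exposure; series mostly up to about 62 µM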)
Peroxisome proliferator-activated receptor delta (Homo sapiens), sequence (Q03181 whole entry, looked up): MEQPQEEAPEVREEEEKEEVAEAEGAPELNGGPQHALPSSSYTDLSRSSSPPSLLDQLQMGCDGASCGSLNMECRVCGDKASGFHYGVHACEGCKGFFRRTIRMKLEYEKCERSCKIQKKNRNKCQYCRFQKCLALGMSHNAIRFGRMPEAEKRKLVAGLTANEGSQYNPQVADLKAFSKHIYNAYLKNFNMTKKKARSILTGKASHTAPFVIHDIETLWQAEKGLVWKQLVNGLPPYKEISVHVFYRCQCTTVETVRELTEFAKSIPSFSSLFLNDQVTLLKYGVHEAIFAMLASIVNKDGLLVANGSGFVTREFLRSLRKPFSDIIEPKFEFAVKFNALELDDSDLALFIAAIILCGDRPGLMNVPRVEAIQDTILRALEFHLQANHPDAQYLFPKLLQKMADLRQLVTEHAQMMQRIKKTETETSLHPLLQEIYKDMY
Procedure, shortened: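 With L165041 present at 300 nM final, compounds were incubated 17 h at 37 C on PPARd UAS-bla HEK293H cells. A FRET-based beta-lactamase substrate was then applied for 2 h at room temperature and fluorescence intensity recorded.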

[2] = qHTS assay to identify small molecule agonists of the farnesoid-X-receptor (FXR) signaling pathway - cell viability counter screen (AID 743218); also: nearly all actives have a fitted effect of over 45% in size
Procedure, shortened: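 After 16 h at 37 C with test compounds, FXR-bla HEK 293T cells were given LiveBLAzer B/G substrate for 2 h at RT and then CellTiter-Glo; luminescence was taken after 30 min.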

[3] = qHTS assay to identify small molecule antagonists of the farnesoid-X-receptor (FXR) signaling pathway - cell viability counter screen (AID 743221; active = well fitted cell-killing curve with a large enough effect in the repeat runs, not every such curve was filed as active; also: nearly all actives have a fitted effect of over 50% in size)
Procedure, shortened: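 Multiplexed counter screen: viability of FXR-bla HEK 293T cells under agonist stimulation by chenodeoxycholic acid (50 uM, final) and test compound for 16 h at 37 C, measured by CellTiter-Glo luminescence in the reporter wells.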

[4] = qHTS assay to identify small molecule agonists of the vitamin D receptor (VDR) signaling pathway - cell viability counter screen (AID 743224); also: series mostly up to about 63 µM; nearly all actives have a fitted effect of over 50% in size
Procedure, shortened: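 Here cell health was gauged by luminescent ATP detection (CellTiter-Glo, 30 min RT) in VDR-bla cells that had been incubated with test compounds for 16 h at 37C and 5% CO2.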

[5] = qHTS assay to identify small molecule antagonists of the vitamin D receptor (VDR) signaling pathway - cell viability counter screen (AID 743225); also: nearly all actives have a fitted effect of over 50% in size
Procedure, shortened: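 HEK293T VDR-bla; cpd + 1a,25-(OH)2D3 3 nM final, 16 h 37C/5% CO2; B/G FRET substrate 2 h RT; then CellTiter-Glo 30 min RT, luminescence.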

[6] = qHTS assay to identify small molecule agonists of the NFkB signaling pathway - cell viability counter screen (AID 1159515; calls by dose curve; also: series mostly up to about 61 µM; nearly all actives have a fitted effect of over 55% in size)
Procedure, shortened: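 5 hr compound treatment of NFkB-bla ME-180 cells (2,000/well, seeded overnight beforehand), followed by reporter substrate for 1.5 hr. CellTiter-Glo added afterward; luminescence after 30 min RT.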

[7] = qHTS assay to identify small molecule agonists of the endoplasmic reticulum stress response signaling pathway (AID 1159516; active = well fitted activation curve with a large enough effect in the signal ratio in the repeat runs, not every such curve was filed as active; the % refers to the signal ratio)
Procedure, shortened: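 Reporter HeLa cells (ESRE-beta-lactamase) underwent 5 hr compound incubation at 37 C and 5% CO2 in quantitative HTS format. Detection followed 2 hr of FRET substrate loading at room temperature.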

[8] = qHTS assay to identify small molecule agonists of the endoplasmic reticulum stress response signaling pathway - cell viability counter screen (AID 1159517; calls by dose curve;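 also: HeLa cells carrying an ER stress response element beta-lactamase reporter; series mostly up to about 61 µM; nearly all actives have a fitted effect of over 50% in size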)
Procedure, shortened: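 Cells, HeLa ESRE-bla; density, 1,500/well; dosing, 5 hr at 37 C, 5% CO2; readout, CellTiter-Glo luminescence after 30 min RT.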

[9] = qHTS assay to identify small molecule antagonists of the retinoid-related orphan receptor gamma (ROR-gamma) signaling pathway - cell viability counter screen (AID 1159520); also: nearly all actives have a fitted effect of over 50% in size; also: potency is read from the fitted curve at half-maximal effect
Procedure, shortened: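 Cytotoxicity was read from cellular ATP (CellTiter-Glo luminescence) after 16 hr at 37 C with 1 uM doxycycline induction. The inducer was added 2 hr after compound transfer to Tet-on ROR gamma CHO cells.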

[10] = target: Nuclear receptor ROR-gamma (Homo sapiens) (UniProt P51449); test: qHTS assay to identify small molecule antagonists of the retinoid-related orphan receptor gamma (ROR-gamma) signaling pathway (AID 1159521)
Procedure, shortened: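 Cells were plated, rested 4 h at 37 C, exposed to compounds for 2 h, then given 1 uM final doxycycline hyclate to induce RORγ expression. After 16 h, ONE-Glo luminescence from the ROR response element reporter was measured.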

[11] = qHTS assay to identify small molecule agonists of the AP-1 signaling pathway - cell viability counter screen (AID 1159525; calls by dose curve; also: nearly all actives have a fitted effect of over 55% in size)
Procedure, shortened: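 Luminescent ATP readout (Cell Titer Glo, 30 min RT), normalised to DMSO and tetra n-octyl ammonium bromide controls. Cells were ME-180 AP-1-bla in 0.5% dialyzed FBS Opti-MEM, with a 5 h, 37 °C compound exposure.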

[12] = qHTS assay to identify small molecule agonists of the AP-1 signaling pathway (AID 1159526; calls by dose curve)
[13] = qHTS assay to identify small molecule antagonists of the peroxisome proliferator-activated receptor delta (PPARd) signaling pathway - cell viability counter screen (AID 743213); also: nearly all actives have a fitted effect of over 50% in size
Procedure, shortened: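 PPARd-bla HEK293H cells (3000/well) got compound plus 300 nM L165041 agonist for 17 h at 37 C. Viability in the same wells came from CellTiter-Glo luminescence after 30 min at room temperature.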

[14] = target: Bile acid receptor (Homo sapiens) (UniProt Q96RI1); test: qHTS assay to identify small molecule antagonists of the farnesoid-X-receptor (FXR) signaling pathway (AID 743217; active = well fitted inhibition curve with a large enough effect in the signal ratio in the repeat runs, not every such curve was filed as active; the % refers to the signal ratio)
Bile acid receptor (Homo sapiens), sequence (Q96RI1 whole entry, looked up): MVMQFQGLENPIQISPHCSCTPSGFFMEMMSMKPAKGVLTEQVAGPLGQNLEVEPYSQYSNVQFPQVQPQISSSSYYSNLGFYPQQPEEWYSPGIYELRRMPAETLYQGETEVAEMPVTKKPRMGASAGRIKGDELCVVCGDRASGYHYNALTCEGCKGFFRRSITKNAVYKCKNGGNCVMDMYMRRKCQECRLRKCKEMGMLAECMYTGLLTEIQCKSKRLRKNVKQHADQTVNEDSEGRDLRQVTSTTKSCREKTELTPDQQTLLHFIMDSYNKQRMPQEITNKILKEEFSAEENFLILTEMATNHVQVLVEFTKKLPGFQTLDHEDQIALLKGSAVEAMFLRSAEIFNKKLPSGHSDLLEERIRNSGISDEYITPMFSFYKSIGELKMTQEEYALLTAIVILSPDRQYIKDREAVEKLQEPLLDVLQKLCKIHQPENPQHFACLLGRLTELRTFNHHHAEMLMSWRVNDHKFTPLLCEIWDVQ
Procedure, shortened: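 In this cell-based antagonist screen, inhibition of CDCA-driven (50 uM final) UAS-beta-lactamase expression in HEK 293T cells was measured by FRET fluorescence following 16 h compound exposure at 37 °C.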

[15] = target: Bile acid receptor (Homo sapiens) (UniProt Q96RI1); test: qHTS assay to identify small molecule agonists of the farnesoid-X-receptor (FXR) signaling pathway (AID 743220; active = well fitted activation curve with a large enough effect in the signal ratio in the repeat runs, not every such curve was filed as active; the % refers to the signal ratio)
Procedure, shortened: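 Beta-lactamase reporter under UAS control in GeneBLAzer FXR HEK 293T cells (5000/well) measured with LiveBLAzer FRET substrate after 2 h at room temperature. Compound exposure lasted 16 h at 37C.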

[16] = target: Vitamin D3 receptor (Homo sapiens) (UniProt P11473); test: qHTS assay to identify small molecule antagonists of the vitamin D receptor (VDR) signaling pathway (AID 743223; active = well fitted inhibition curve with a large enough effect in the signal ratio in the repeat runs, not every such curve was filed as active; the % refers to the signal ratio)
Vitamin D3 receptor (Homo sapiens), sequence (P11473 whole entry, looked up): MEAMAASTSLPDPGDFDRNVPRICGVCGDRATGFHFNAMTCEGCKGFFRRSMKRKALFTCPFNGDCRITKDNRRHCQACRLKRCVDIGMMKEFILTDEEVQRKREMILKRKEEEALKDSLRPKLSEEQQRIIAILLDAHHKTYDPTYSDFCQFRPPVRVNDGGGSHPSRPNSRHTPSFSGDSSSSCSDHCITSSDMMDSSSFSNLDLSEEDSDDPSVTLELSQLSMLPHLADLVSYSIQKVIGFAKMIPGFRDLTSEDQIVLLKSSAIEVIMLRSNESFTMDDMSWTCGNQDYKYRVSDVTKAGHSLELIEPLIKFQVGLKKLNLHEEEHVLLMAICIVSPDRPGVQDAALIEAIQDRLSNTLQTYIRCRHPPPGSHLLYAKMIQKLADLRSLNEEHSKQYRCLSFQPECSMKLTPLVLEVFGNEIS
Procedure, shortened: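 Cells carrying a VDR-driven beta-lactamase reporter (VDR-bla) were co-treated with compound and 3 nM final 1alpha,25-dihydroxyvitamin D3 for 16 h at 37C; reporter activity was measured as FRET substrate fluorescence after 2 h at room temperature.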

[17] = target: Retinoic acid receptor RXR-alpha (Homo sapiens) (UniProt P19793); test: qHTS assay to identify small molecule agonists of the RXR signaling pathway (AID 1159527; calls by dose curve; also: nearly all actives have a fitted effect of over 35% in size)
Retinoic acid receptor RXR-alpha (Homo sapiens), sequence (P19793 whole entry, looked up): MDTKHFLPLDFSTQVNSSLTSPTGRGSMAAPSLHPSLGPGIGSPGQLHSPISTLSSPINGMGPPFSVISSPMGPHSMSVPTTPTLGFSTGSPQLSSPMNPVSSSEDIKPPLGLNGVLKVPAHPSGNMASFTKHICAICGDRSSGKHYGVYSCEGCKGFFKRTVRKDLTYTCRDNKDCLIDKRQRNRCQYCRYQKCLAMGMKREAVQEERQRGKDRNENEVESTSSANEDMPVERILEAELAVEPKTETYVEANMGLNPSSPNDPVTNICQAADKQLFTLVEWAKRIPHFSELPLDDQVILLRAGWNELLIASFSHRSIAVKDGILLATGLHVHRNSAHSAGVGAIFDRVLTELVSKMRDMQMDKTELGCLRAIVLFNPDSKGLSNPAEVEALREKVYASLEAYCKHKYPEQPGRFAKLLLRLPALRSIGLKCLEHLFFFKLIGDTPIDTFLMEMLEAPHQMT
Procedure, shortened: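 Cells plated at 2,000/well, rested 5 hr at 37 C, pin-dosed with DMSO compound solutions, incubated 16 hr, then loaded with B/G FRET substrate for 2 hr at RT before dual-emission fluorescence reading.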

[18] = qHTS assay to identify small molecule agonists of the RXR signaling pathway - cell viability counter screen (AID 1159529)
Procedure, shortened: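 Steps: seed RXR-alpha-UAS-bla HEK 293T cells in assay medium containing 2% charcoal-stripped FBS; incubate 5 hr; add compounds in DMSO; incubate 16 hr at 37 C; after the bla read, add CellTiter-Glo and read luminescence at 30 min.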

[19] = target: Vitamin D3 receptor (Homo sapiens) (UniProt P11473); test: qHTS assay to identify small molecule agonists of the vitamin D receptor (VDR) signaling pathway (AID 743222; calls by dose curve)
Procedure, shortened: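 VDR-bla cells were seeded, left 4 h, treated with compounds in DMSO for 16 h, incubated 2 h at RT with B/G FRET substrate, and read for fluorescence.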

CC(C)(c1ccc(OCC2CO2)cc1)c1ccc(OCC2CO2)cc1 (stereo not drawn)
Potency [1]: inactive
Potency [2]: inactive
Potency [3]: inactive
Potency [4]: inactive
Potency [5]: inactive
Potency [6]: inactive
Potency [7]: inactive
Potency [8]: inactive
Potency [9]: inactive
Potency [10]: inactive
Potency [11]: inactive
outcome [12]: inactive

CN(C)c1ccccc1
Potency [13]: inactive
Potency [14]: inactive
Potency [2]: inactive
Potency [15]: inactive
Potency [3]: inactive
Potency [16]: inactive
Potency [4]: inactive
Potency [5]: inactive
Potency [6]: inactive
Potency [7]: inactive
Potency [8]: inactive
Potency [9]: inactive
Potency [11]: inactive
outcome [12]: inactive
Potency [17]: inactive
Potency [18]: inactive

CCCCCCCCCc1ccc(O)cc1
Potency [13]: inactive
Potency [2]: inactive
Potency [3]: inactive
outcome [19]: inactive
Potency [16]: inactive
Potency [5]: inactive
Potency [6]: inactive
Potency [7]: inactive
Potency [8]: inactive
Potency [9]: 61.8 µM (active) and inactive

— PubChem BioAssay (Tox21)
